Assay results from the supplement of paper PMC6522484.
± gives the standard deviation of the averaged measurements.

Tests used:
DLD1 [1] = assay: cell viability (CellTiter-Glo) relative to plate median (fraction of plate median); higher = more viable cells; details: 5 µM; treatment time 24 h; reporter: 7TFP
Outline: (§1)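 Each entry is a luminescence signal normalised to the plate median, averaged over independent replicates. The replicate count was two, and the cells were colorectal cancer lines with stable lentiviral TCF/Wnt firefly luciferase reporters exposed to library compounds at a final 5 µM for 24 h. Firefly luciferase and CellTiterGlo were measured on parallel plates.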

HCT116 = assay: as above; details: 5 µM; treatment time 24 h; reporter: TCF4/Wnt
Outline: as §1

SW480 [2] = assay: as above; details: 5 µM; treatment time 24 h; reporter: 7TFP
Outline: as §1

DLD1 [3] = assay: TCF/Wnt firefly luciferase reporter signal relative to plate median (fraction of plate median); higher = higher Wnt reporter signal; details: 5 µM; treatment time 24 h; reporter: 7TFP
Outline: as §1

SW480 [4] = assay: as above; details: 5 µM; treatment time 24 h; reporter: 7TFP
Outline: as §1

CC(C)CC(N(C)C)C1(c2ccc(Cl)cc2)CCC1 (stereo not given)
cell viability (DLD1 [1]): 0.917 ± 0.072 | cell viability (HCT116): 0.924 ± 0.013 | cell viability (SW480 [2]): 1.02 ± 0.042 | TCF/Wnt firefly luciferase reporter signal (DLD1 [3]): 0.991 ± 0.042 | TCF/Wnt firefly luciferase reporter signal (SW480 [4]): 0.87 ± 0.073

CC(=O)O[C@H]1C[C@H](O[C@H]2[C@@H](O)C[C@H](O[C@H]3[C@@H](O)C[C@H](O[C@H]4CC[C@@]5(C)[C@H](CC[C@@H]6[C@@H]5C[C@@H](O)[C@]5(C)[C@@H](C7=CC(=O)OC7)CC[C@]65O)C4)O[C@@H]3C)O[C@@H]2C)O[C@H](C)[C@H]1O[C@@H]1O[C@H](CO)[C@@H](O)[C@H](O)[C@H]1O
cell viability (DLD1 [1]): 0.65 ± 0.044 | cell viability (HCT116): 0.636 ± 0.0042 | cell viability (SW480 [2]): 0.851 ± 0.078 | TCF/Wnt firefly luciferase reporter signal (DLD1 [3]): 0.264 ± 0.13 | TCF/Wnt firefly luciferase reporter signal (SW480 [4]): 0.584 ± 0.057

CCOC(=O)C1C(C=C(C)C)C1(C)C (stereo not given)
cell viability (DLD1 [1]): 0.913 ± 0.11 | cell viability (HCT116): 0.961 ± 0.038 | cell viability (SW480 [2]): 0.932 ± 0.05 | TCF/Wnt firefly luciferase reporter signal (DLD1 [3]): 0.906 ± 0.064 | TCF/Wnt firefly luciferase reporter signal (SW480 [4]): 1.02 ± 0.035

C[C@]12CC[C@H](O)C[C@@H]1CC[C@@H]1[C@@H]2CC[C@]2(C)C(=O)CC[C@@H]12
cell viability (DLD1 [1]): 0.956 ± 0.038 | cell viability (HCT116): 0.9945 ± 0.0078 | cell viability (SW480 [2]): 1.01 ± 0.11 | TCF/Wnt firefly luciferase reporter signal (DLD1 [3]): 1.075 ± 0.0071 | TCF/Wnt firefly luciferase reporter signal (SW480 [4]): 1.01 ± 0.033

CC[C@H]1CN2CCc3cc(OC)c(OC)cc3[C@@H]2C[C@@H]1C[C@H]1NCCc2cc(OC)c(OC)cc21
cell viability (DLD1 [1]): 0.984 ± 0.094 | cell viability (HCT116): 0.815 ± 0.3 | cell viability (SW480 [2]): 0.902 ± 0.059 | TCF/Wnt firefly luciferase reporter signal (DLD1 [3]): 0.615 ± 0.1 | TCF/Wnt firefly luciferase reporter signal (SW480 [4]): 0.608 ± 0.064

COc1cccc2c1cc([N+](=O)[O-])c1c(C(=O)O)cc3c(c12)OCO3
cell viability (DLD1 [1]): 0.983 ± 0.052 | cell viability (HCT116): 1.06 ± 0.098 | cell viability (SW480 [2]): 1.01 ± 0.018 | TCF/Wnt firefly luciferase reporter signal (DLD1 [3]): 1.28 ± 0.12 | TCF/Wnt firefly luciferase reporter signal (SW480 [4]): 1.1 ± 0.13

C=C(C)[C@H]1Cc2c(ccc3c(=O)c4c(oc23)COc2cc(OC)c(OC)cc2-4)O1
cell viability (DLD1 [1]): 1.07 ± 0.12 | cell viability (HCT116): 1 ± 0.041 | cell viability (SW480 [2]): 1.12 ± 0.2 | TCF/Wnt firefly luciferase reporter signal (DLD1 [3]): 1.04 ± 0.099 | TCF/Wnt firefly luciferase reporter signal (SW480 [4]): 0.919 ± 0.13

Cc1cc(O)ccc1Cl
cell viability (DLD1 [1]): 1.04 ± 0.035 | cell viability (HCT116): 0.994 ± 0.023 | cell viability (SW480 [2]): 1.02 ± 0.028 | TCF/Wnt firefly luciferase reporter signal (DLD1 [3]): 0.941 ± 0.015 | TCF/Wnt firefly luciferase reporter signal (SW480 [4]): 0.834 ± 0.069

CC(CCc1ccccc1)NC(C)C(O)c1ccc(O)cc1 (stereo not given)
cell viability (DLD1 [1]): 0.942 ± 0.064 | cell viability (HCT116): 0.904 ± 0.061 | cell viability (SW480 [2]): 0.902 | TCF/Wnt firefly luciferase reporter signal (DLD1 [3]): 1.2 ± 0.11 | TCF/Wnt firefly luciferase reporter signal (SW480 [4]): 1.12 ± 0.014

CC1=CCCC2C1(C)CCC(C)C2(C)CC/C(C)=C/Cn1c[n+](C)c2c(N)ncnc21 (stereo not given) [AGELASINE (stereochemistry of diterpene unknown)]
cell viability (DLD1 [1]): 1.02 ± 0.14 | cell viability (HCT116): 1.06 ± 0.071 | cell viability (SW480 [2]): 0.94 ± 0.015 | TCF/Wnt firefly luciferase reporter signal (DLD1 [3]): 1.18 ± 0.092 | TCF/Wnt firefly luciferase reporter signal (SW480 [4]): 1.07 ± 0.078

CNc1ccccc1C(=O)O
cell viability (DLD1 [1]): 0.923 ± 0.12 | cell viability (HCT116): 0.85 ± 0.12 | cell viability (SW480 [2]): 1.004 ± 0.0085 | TCF/Wnt firefly luciferase reporter signal (DLD1 [3]): 0.931 ± 0.088 | TCF/Wnt firefly luciferase reporter signal (SW480 [4]): 1.1 ± 0.078

COc1ccc(Cc2nccc3cc(OC)c(OC)cc23)cc1OC
cell viability (DLD1 [1]): 1.09 ± 0.085 | cell viability (HCT116): 1.01 ± 0.1 | cell viability (SW480 [2]): 0.994 ± 0.066 | TCF/Wnt firefly luciferase reporter signal (DLD1 [3]): 0.961 ± 0.052 | TCF/Wnt firefly luciferase reporter signal (SW480 [4]): 1.07 ± 0.057

C[C@@H]1CC[C@@]2(OC1)O[C@H]1[C@@H](O)[C@H]3[C@@H]4CC[C@H]5C[C@@H](O[C@@H]6O[C@H](CO)[C@H](O[C@@H]7O[C@H](CO)[C@@H](O)[C@H](O[C@@H]8OC[C@@H](O)[C@H](O)[C@H]8O)[C@H]7O[C@@H]7O[C@H](CO)[C@H](O)[C@H](O[C@@H]8O[C@H](CO)[C@@H](O)[C@H](O)[C@H]8O)[C@H]7O)[C@H](O)[C@H]6O)[C@H](O)C[C@]5(C)[C@H]4CC[C@]3(C)[C@H]1[C@@H]2C
cell viability (DLD1 [1]): 1.02 ± 0.11 | cell viability (HCT116): 1.065 ± 0.0071 | cell viability (SW480 [2]): 1.035 ± 0.0071 | TCF/Wnt firefly luciferase reporter signal (DLD1 [3]): 0.986 ± 0.09 | TCF/Wnt firefly luciferase reporter signal (SW480 [4]): 1.095 ± 0.0071

CC(=O)Nc1cc([As](=O)(O)O)ccc1O
cell viability (DLD1 [1]): 1.04 ± 0.064 | cell viability (HCT116): 0.994 ± 0.023 | cell viability (SW480 [2]): 1.02 | TCF/Wnt firefly luciferase reporter signal (DLD1 [3]): 1.13 ± 0.085 | TCF/Wnt firefly luciferase reporter signal (SW480 [4]): 0.973 ± 0.038

CN1[C@@H]2CC[C@H]1C[C@@H](OC(=O)C(CO)c1ccccc1)C2 (stereo not given in full)
cell viability (DLD1 [1]): 0.911 ± 0.12 | cell viability (HCT116): 1.01 ± 0.033 | cell viability (SW480 [2]): 0.994 ± 0.08 | TCF/Wnt firefly luciferase reporter signal (DLD1 [3]): 0.938 ± 0.21 | TCF/Wnt firefly luciferase reporter signal (SW480 [4]): 0.938 ± 0.038

CNC(C)[C@H](O)c1ccccc1 (stereo not given in full)
cell viability (DLD1 [1]): 0.976 ± 0.063 | cell viability (HCT116): 0.917 ± 0.0099 | cell viability (SW480 [2]): 1.02 ± 0.03 | TCF/Wnt firefly luciferase reporter signal (DLD1 [3]): 0.978 ± 0.2 | TCF/Wnt firefly luciferase reporter signal (SW480 [4]): 1 ± 0.095

COC(C)(C)CCC[C@H](C)C/C=C/C(C)=C/C(=O)OC(C)C
cell viability (DLD1 [1]): 0.948 ± 0.1 | cell viability (HCT116): 1.02 ± 0.014 | cell viability (SW480 [2]): 0.972 ± 0.083 | TCF/Wnt firefly luciferase reporter signal (DLD1 [3]): 0.968 ± 0.12 | TCF/Wnt firefly luciferase reporter signal (SW480 [4]): 0.787 ± 0.08

CC(NC(C)(C)C)C(=O)c1cccc(Cl)c1 (stereo not given)
cell viability (DLD1 [1]): 1.02 ± 0.037 | cell viability (HCT116): 1.02 ± 0.021 | cell viability (SW480 [2]): 1.02 ± 0.021 | TCF/Wnt firefly luciferase reporter signal (DLD1 [3]): 1.11 ± 0.057 | TCF/Wnt firefly luciferase reporter signal (SW480 [4]): 1.02 ± 0.11

CC(C)=CCOc1c2occc2cc2ccc(=O)oc12
cell viability (DLD1 [1]): 1.03 ± 0.086 | cell viability (HCT116): 0.997 ± 0.1 | cell viability (SW480 [2]): 1.01 ± 0.014 | TCF/Wnt firefly luciferase reporter signal (DLD1 [3]): 1.12 ± 0.05 | TCF/Wnt firefly luciferase reporter signal (SW480 [4]): 0.998 ± 0.16

CC(=O)O[C@@H]1CC2C(C)(C)[C@H](O)C=C[C@]2(C)C2CC[C@]3(C)C(=CC(=O)O[C@H]3c3ccoc3)[C@@]21C (stereo partly drawn) [3-alpha-HYDROXYDEOXYGEDININ]
cell viability (DLD1 [1]): 1.08 ± 0.092 | cell viability (HCT116): 1.11 ± 0.014 | cell viability (SW480 [2]): 1.08 ± 0.11 | TCF/Wnt firefly luciferase reporter signal (DLD1 [3]): 1.04 ± 0.097 | TCF/Wnt firefly luciferase reporter signal (SW480 [4]): 0.943 ± 0.076

O=C([O-])c1ccccc1-c1c2cc(Br)c(=O)cc-2oc2[c]([Hg+])c([O-])c(Br)cc12.[Na+].[Na+].[OH-]
cell viability (DLD1 [1]): 0.955 ± 0.0071 | cell viability (HCT116): 0.961 ± 0.13 | cell viability (SW480 [2]): 0.945 ± 0.0099 | TCF/Wnt firefly luciferase reporter signal (DLD1 [3]): 1 ± 0.15 | TCF/Wnt firefly luciferase reporter signal (SW480 [4]): 0.934 ± 0.052

CN1C[C@H](C(=O)N[C@]2(C)O[C@@]3(O)[C@@H]4CCCN4C(=O)[C@H](Cc4ccccc4)N3C2=O)C[C@@H]2c3cccc4[nH]cc(c34)C[C@H]21
cell viability (DLD1 [1]): 0.89 ± 0.098 | cell viability (HCT116): 0.878 ± 0.054 | cell viability (SW480 [2]): 1 ± 0.037 | TCF/Wnt firefly luciferase reporter signal (DLD1 [3]): 0.9 ± 0.052 | TCF/Wnt firefly luciferase reporter signal (SW480 [4]): 0.884 ± 0.0057

CCCCC[C@H](O)c1c(O)cc2c(c1O)C(=O)c1c(O)cc(O)cc1C2=O [Averantin]
cell viability (DLD1 [1]): 1.02 ± 0.035 | cell viability (HCT116): 1.075 ± 0.0071 | cell viability (SW480 [2]): 0.9935 ± 0.00071 | TCF/Wnt firefly luciferase reporter signal (DLD1 [3]): 1 ± 0.11 | TCF/Wnt firefly luciferase reporter signal (SW480 [4]): 0.939 ± 0.14

COc1cc2c3cc1Oc1c(OC)c(OC)cc4c1[C@@H](Cc1cccc(c1)Oc1ccc(c(O)c1)C[C@@H]3N(C)CC2)N(C)CC4
cell viability (DLD1 [1]): 1.03 ± 0.045 | cell viability (HCT116): 1 ± 0.028 | cell viability (SW480 [2]): 1.12 ± 0.05 | TCF/Wnt firefly luciferase reporter signal (DLD1 [3]): 0.9605 ± 0.00071 | TCF/Wnt firefly luciferase reporter signal (SW480 [4]): 1.12 ± 0.064

C/C=C/c1ccc2c(c1)OCO2
cell viability (DLD1 [1]): 0.951 ± 0.13 | cell viability (HCT116): 0.998 ± 0.059 | cell viability (SW480 [2]): 0.986 ± 0.049 | TCF/Wnt firefly luciferase reporter signal (DLD1 [3]): 1.04 ± 0.17 | TCF/Wnt firefly luciferase reporter signal (SW480 [4]): 1.05 ± 0.1

CC(C)=CCCC1(C)C=Cc2c(O)c3c(c(CC=C(C)C)c2O1)OC12C(CC4CC1C(C)(C)OC2(C/C=C(/C)C(=O)O)C4O)C3=O (stereo not given)
cell viability (DLD1 [1]): 0.979 ± 0.087 | cell viability (HCT116): 1.04 ± 0.014 | cell viability (SW480 [2]): 1.08 ± 0.028 | TCF/Wnt firefly luciferase reporter signal (DLD1 [3]): 0.975 ± 0.027 | TCF/Wnt firefly luciferase reporter signal (SW480 [4]): 0.807 ± 0.036

O=C1CCC[C@@H]2[C@H]3C[C@@H](CN12)[C@@H]1CCCCN1C3.[O-][Cl+3]([O-])([O-])O
cell viability (DLD1 [1]): 1.01 ± 0.024 | cell viability (HCT116): 0.956 ± 0.053 | cell viability (SW480 [2]): 0.976 ± 0.021 | TCF/Wnt firefly luciferase reporter signal (DLD1 [3]): 0.922 ± 0.022 | TCF/Wnt firefly luciferase reporter signal (SW480 [4]): 0.97 ± 0.018
